According to PubChem BioAssay AID1159580 (chemical genetic matrix, 2015):
About 2,000 (36%) of roughly 5,500 compounds were called active. Not shown: some 18% with an inconclusive outcome. The list shows a part of the results. Unmarked numbers belong to inactive results. Cut-off read from the data, not from the text of the source: active = normalized growth mostly below about 0.91 (no sharp cut-off); inconclusive = no clear call, values can overlap the other calls; inactive = mostly above about 0.92.

Assay: chemical genetic growth profiling, strain panel (AID 1159580);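 note: tested at 20 µM; growth read once vehicle control cultures reached saturation at 30 °C; 1 = growth at the plate median or of vehicle wells; lower values mean less growth of the strain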
Conditions: S. cerevisiae deletion strains, growth OD
[1] = locus YDL101C, strain DUN1, hits give low values
[2] = locus YHR030C, strain SLT2, hits give low values
[3] = locus YAR019C, strain CDC15, hits give low values
[4] = locus YBL105C, strain PKC1, hits give low values
[5] = locus YBR135W, strain CKS1, hits give low values
[6] = locus YBR136W, strain MEC1, hits give low values
[7] = locus YBR160W, strain CDC28, hits give low values
[8] = locus YDL017W, strain CDC7, hits give low values
[9] = locus YDL028C, strain MPS1, hits give low values
[10] = locus YDL108W, strain KIN28, hits give low values
[11] = locus YDL132W, strain cdc53, hits give low values
[12] = locus YDL214C, strain PRR2, hits give low values
[13] = locus YDR052C, strain DBF4, hits give low values
[14] = locus YDR054C, strain cdc34, hits give low values
[15] = locus YDR226W, strain ADK1, hits give low values
[16] = locus YDR477W, strain SNF1, hits give low values
[17] = locus YER123W, strain YCK3, hits give low values
[18] = locus YER133W, strain GLC7, hits give low values
[19] = locus YFL009W, strain cdc4, hits give low values
[20] = locus YFL029C, strain CAK1, hits give low values
[21] = locus YFR003C, strain YPI1, hits give low values
[22] = locus YFR019W, strain FAB1, hits give low values
[23] = locus YFR028C, strain CDC14, hits give low values
[24] = locus YGR040W, strain KSS1, hits give low values
[25] = locus YGR052W, strain FMP48, hits give low values
[26] = locus YGR092W, strain DBF2, hits give low values
[27] = locus YHR079C, strain IRE1, hits give low values
[28] = locus YHR082C, strain KSP1, hits give low values
[29] = locus YHR205W, strain SCH9, hits give low values
[30] = locus YIL147C, strain SLN1, hits give low values
[31] = locus YJL095W, strain BCK1, hits give low values
[32] = locus YJL128C, strain PBS2, hits give low values
[33] = locus YJL157C, strain FAR1, hits give low values
[34] = locus YJR016C, strain ILV3, hits give low values
[35] = locus YJR066W, strain TOR1 (second series), hits give low values
[36] = locus YJR066W, strain TOR1, hits give low values
[37] = locus YKL048C, strain ELM1, hits give low values
[38] = locus YKL067W, strain YNK1, hits give low values
[39] = locus YKL101W, strain HSL1, hits give low values
[40] = locus YKL193C, strain SDS22, hits give low values
[41] = locus YKL203C, strain TOR2, hits give low values
[42] = locus YLR113W, strain HOG1, hits give low values
[43] = locus YLR133W, strain CKI1, hits give low values
[44] = locus YLR403W, strain SFP1, hits give low values
[45] = locus YML070W, strain DAK1, hits give low values
[46] = locus YMR001C, strain CDC5, hits give low values
[47] = locus YMR205C, strain PFK2 (second series), hits give low values
[48] = locus YMR277W, strain FCP1, hits give low values
[49] = locus YNL006W, strain LST8, hits give low values
[50] = locus YNL020C, strain ARK1, hits give low values
[51] = locus YNL161W, strain CBK1, hits give low values
[52] = locus YNL183C, strain NPR1, hits give low values
[53] = locus YNL207W, strain RIO2, hits give low values
[54] = locus YNL222W, strain SSU72, hits give low values
[55] = locus YNL307C, strain MCK1 (second series), hits give low values
[56] = locus YOL078W, strain AVO1, hits give low values
[57] = locus YOL136C, strain PFK27, hits give low values
[58] = locus YOR061W, strain CKA2, hits give low values
[59] = locus YOR119C, strain RIO1, hits give low values
[60] = locus YOR231W, strain MKK1, hits give low values
[61] = locus YOR329C, strain SCD5, hits give low values
[62] = locus YPL031C, strain PHO85, hits give low values
[63] = locus YPL153C, strain RAD53, hits give low values
[64] = locus YPL204W, strain HRR25, hits give low values
[65] = locus YPL209C, strain IPL1, hits give low values
[66] = locus YPL256C, strain CLN2, hits give low values
[67] = locus YPR025C, strain CCL1, hits give low values
[68] = locus YPR106W, strain ISR1, hits give low values
[69] = locus YPR111W, strain DBF20, hits give low values
[70] = strain NNK1, hits give low values
[71] = strain TSCII, hits give low values

CC(=O)c1csc([N+](=O)[O-])c1
normalized growth (locus YAL013W, strain DEP1, hits give low values): 1.01
normalized growth (locus YBR229C, strain ROT2, hits give low values): 1.02
normalized growth [1]: 0.951
normalized growth (locus YDL134C, strain PPH21, hits give low values): 1
normalized growth (locus YDR150W, strain NUM1, hits give low values): 0.921
normalized growth (locus YEL061C, strain CIN8, hits give low values): 1.02
normalized growth (locus YGR078C, strain PAC10, hits give low values): 0.975
normalized growth (locus YGR229C, strain SMI1, hits give low values): 1.01
normalized growth [2]: 1.08
normalized growth (locus YHR087W, strain rtc3, hits give low values): 1.02
normalized growth (locus YJL187C, strain SWE1, hits give low values): 0.983
normalized growth (locus YJR043C, strain POL32, hits give low values): 1
normalized growth (locus YJR075W, strain HOC1, hits give low values): 0.99
normalized growth (locus YKL190W, strain CNB1, hits give low values): 1.01
normalized growth (locus YLR039C, strain RIC1, hits give low values): 1
normalized growth (locus YLR058C, strain SHM2 (second series), hits give low values): 0.998
normalized growth (locus YLR085C, strain ARP6, hits give low values): 0.89
normalized growth (locus YLR262C, strain YPT6, hits give low values): 0.976
normalized growth (locus YML094W, strain GIM5, hits give low values): 1.02
normalized growth (locus YMR219W, strain ESC1, hits give low values): 0.996
normalized growth (locus YMR263W, strain SAP30, hits give low values): 1.01
normalized growth (locus YMR307W, strain GAS1, hits give low values): 1.03
normalized growth (locus YNL153C, strain GIM3, hits give low values): 0.947
normalized growth (locus YNL298W, strain CLA4 (second series), hits give low values): 1.02
normalized growth (locus YNL322C, strain KRE1, hits give low values): 1.01
normalized growth (locus YNR030W, strain Alg12, hits give low values): 1.02
normalized growth (locus YPL055C, strain LGE1, hits give low values): 0.996
normalized growth (locus YPL241C, strain CIN2, hits give low values): 1.09
normalized growth (locus YPR135W, strain CTF4, hits give low values): 0.988

O=C(Nc1ccc(Cl)cc1)c1csc([N+](=O)[O-])c1
normalized growth [3]: 0.92
normalized growth [4]: 0.93
normalized growth [5]: 0.931
normalized growth [6]: 0.927
normalized growth [7]: 0.933
normalized growth [8]: 0.938
normalized growth [9]: 0.922
normalized growth [1]: 0.943
normalized growth [10]: 0.929
normalized growth [11]: 0.908
normalized growth [12]: 0.874
normalized growth [13]: 0.936
normalized growth [14]: 0.901
normalized growth [15]: 0.923
normalized growth [16]: 0.803
normalized growth [17]: 0.795
normalized growth [18]: 0.764
normalized growth [19]: 0.913
normalized growth [20]: 0.919
normalized growth [21]: 0.924
normalized growth [22]: 0.918
normalized growth [23]: 0.915
normalized growth [24]: 0.797
normalized growth [25]: 0.826
normalized growth [26]: 0.545
normalized growth [2]: 0.583 (active)
normalized growth [27]: 0.764
normalized growth [28]: 0.891
normalized growth [29]: 0.786
normalized growth [30]: 0.923
normalized growth [31]: 0.697
normalized growth [32]: 0.935
normalized growth [33]: 0.827
normalized growth [34]: 0.926
normalized growth [35]: 0.752
normalized growth [36]: 0.759
normalized growth [37]: 0.874
normalized growth [38]: 0.894
normalized growth [39]: 0.894
normalized growth [40]: 0.92
normalized growth [41]: 0.857
normalized growth [42]: 0.596 (active)
normalized growth [43]: 0.873
normalized growth [44]: 0.79
normalized growth [45]: 0.832
normalized growth [46]: 0.92
normalized growth [47]: 0.862
normalized growth [48]: 0.914
normalized growth [49]: 0.921
normalized growth [50]: 0.863
normalized growth [51]: 0.933
normalized growth [52]: 0.829
normalized growth [53]: 0.908
normalized growth [54]: 0.919
normalized growth [55]: 0.818
normalized growth [56]: 0.923
normalized growth [57]: 0.861
normalized growth [58]: 0.882
normalized growth [59]: 0.86
normalized growth [60]: 0.825
normalized growth [61]: 0.924
normalized growth [62]: 0.773
normalized growth [63]: 0.795
normalized growth [64]: 0.757
normalized growth [65]: 0.926
normalized growth [66]: 0.712 (active)
normalized growth [67]: 0.929
normalized growth [68]: 0.94
normalized growth [69]: 0.925
normalized growth [70]: 0.944
normalized growth [71]: 0.928

O=C(NCc1ccc(F)c(Cl)c1)Nc1csc([N+](=O)[O-])c1
normalized growth [3]: 0.984
normalized growth [4]: 0.979
normalized growth [5]: 0.987
normalized growth [6]: 0.965
normalized growth [7]: 0.981
normalized growth [8]: 0.981
normalized growth [9]: 0.98
normalized growth [1]: 0.984
normalized growth [10]: 0.975
normalized growth [11]: 0.989
normalized growth [12]: 0.975
normalized growth [13]: 0.985
normalized growth [14]: 0.989
normalized growth [15]: 0.986
normalized growth [16]: 0.977
normalized growth [17]: 0.917
normalized growth [18]: 0.965
normalized growth [19]: 0.989
normalized growth [20]: 0.967
normalized growth [21]: 0.984
normalized growth [22]: 0.951
normalized growth [23]: 0.977
normalized growth [24]: 0.976
normalized growth [25]: 1.02
normalized growth [26]: 0.96
normalized growth [2]: 0.906
normalized growth [27]: 0.958
normalized growth [28]: 0.99
normalized growth [29]: 0.932
normalized growth [30]: 0.983
normalized growth [31]: 0.963
normalized growth [32]: 0.957
normalized growth [33]: 0.987
normalized growth [34]: 0.99
normalized growth [35]: 0.952
normalized growth [36]: 0.987
normalized growth [37]: 0.98
normalized growth [38]: 0.973
normalized growth [39]: 0.947
normalized growth [40]: 0.987
normalized growth [41]: 1.03
normalized growth [42]: 0.922
normalized growth [43]: 0.962
normalized growth [44]: 0.948
normalized growth [45]: 0.938
normalized growth [46]: 0.99
normalized growth [47]: 0.962
normalized growth [48]: 0.991
normalized growth [49]: 0.993
normalized growth [50]: 0.972
normalized growth [51]: 0.983
normalized growth [52]: 0.957
normalized growth [53]: 0.981
normalized growth [54]: 0.988
normalized growth [55]: 0.973
normalized growth [56]: 0.983
normalized growth [57]: 0.942
normalized growth [58]: 0.966
normalized growth [59]: 1.01
normalized growth [60]: 0.939
normalized growth [61]: 0.981
normalized growth [62]: 0.983
normalized growth [63]: 0.969
normalized growth [64]: 0.981
normalized growth [65]: 0.981
normalized growth [66]: 0.916
normalized growth [67]: 0.989
normalized growth [68]: 0.978
normalized growth [69]: 0.977
normalized growth [70]: 0.99
normalized growth [71]: 0.981
